Experimental data taken from PubChem BioAssay AID1159580 (chemical genetic matrix, 2015).
“And” between values parts separate entries of the source, which are not always exact repeats. Identical values can stand only once. Screen size: about 5,500 compounds; about 2,000 (36%) were called active. Inconclusive results (about 18%) are left out. Rule as the data show it: active = normalized growth mostly below about 0.91 (no sharp cut-off); inconclusive = no clear call, values can overlap the other calls; inactive = mostly above about 0.92. The list shows a part of the results.

Test: chemical genetic growth profiling, strain panel (AID 1159580);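 also: tested at 20 µM; growth read once vehicle control cultures reached saturation at 30 °C; 1 = growth at the plate median or of vehicle wells; lower values mean less growth of the strain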
Conditions: S. cerevisiae deletion strains, growth OD

Measured: normalized growth

O=C1CCCC2C3CC(CN12)[C@@H]1CCCCN1C3 (stereo not given in full)
inactive: locus YAL013W, strain DEP1, stronger effect = lower value 1.02 | locus YAL021C, strain ccr4, stronger effect = lower value 0.988 | locus YAL026C, strain drs2, stronger effect = lower value 1.01 | locus YAL030W, strain snc1, stronger effect = lower value 0.995 | locus YBL061C, strain skt5, stronger effect = lower value 0.995 | locus YBR009C, strain hhf1, stronger effect = lower value 0.999 | locus YBR021W, strain FUR4, stronger effect = lower value 1.04 | locus YBR023C, strain chs3, stronger effect = lower value 1 | locus YBR171W, strain sec66, stronger effect = lower value 0.992 | locus YBR229C, strain ROT2, stronger effect = lower value 0.985 | locus YBR231C, strain swc5, stronger effect = lower value 0.996 | locus YBR279W, strain paf1, stronger effect = lower value 1 | locus YCL011C, strain gbp2, stronger effect = lower value 0.995 | locus YCL016C, strain dcc1, stronger effect = lower value 0.993 | locus YCL029C, strain bik1, stronger effect = lower value 0.982 | locus YCL061C, strain MRC1, stronger effect = lower value 0.998 | locus YCL069W, strain vba3, stronger effect = lower value 0.999 | locus YCR088W, strain abp1, stronger effect = lower value 0.987 | locus YDL005C, strain med2, stronger effect = lower value 0.991 | locus YDL035C, strain GPR1, stronger effect = lower value 1.02 | locus YDL040C, strain nat1, stronger effect = lower value 0.991 | locus YDL074C, strain BRE1, stronger effect = lower value 1 | locus YDL101C, strain DUN1, stronger effect = lower value 0.988 | locus YDL134C, strain PPH21, stronger effect = lower value 0.993 | locus YDL185W, strain tfp1, stronger effect = lower value 0.984 | locus YDL192W, strain arf1, stronger effect = lower value 0.987 | locus YDR001C, strain nth1, stronger effect = lower value 1 | locus YDR069C, strain doa4, stronger effect = lower value 1.01 | locus YDR101C, strain arx1, stronger effect = lower value 0.988 | locus YDR137W, strain rgp1, stronger effect = lower value 1.01 | locus YDR159W, strain sac3, stronger effect = lower value 0.987 | locus YDR162C, strain NBP2, stronger effect = lower value 1.01 | locus YDR195W, strain ref2 0.981 | locus YDR297W, strain sur2, stronger effect = lower value 0.993 | locus YDR318W, strain mcm21, stronger effect = lower value 1 | locus YDR334W, strain swr1, stronger effect = lower value 1.02 | locus YDR335W, strain msn5, stronger effect = lower value 0.998 | locus YDR388W, stronger effect = lower value 0.997 | locus YDR392W, strain spt3, stronger effect = lower value 0.927 | locus YDR502C, strain sam2, stronger effect = lower value 0.989 | locus YEL003W, strain gim4, stronger effect = lower value 1 | locus YEL037C, strain rad23, stronger effect = lower value 1.01 | locus YEL061C, strain CIN8 (second series), stronger effect = lower value 0.998 | locus YEL061C, strain CIN8, stronger effect = lower value 0.997 | locus YER015W, strain faa2, stronger effect = lower value 1.01 | locus YER016W, strain bim1, stronger effect = lower value 0.995 | locus YER110C, stronger effect = lower value 0.977 | locus YER111C, strain swi4, stronger effect = lower value 0.998 | locus YER155C, strain BEM2 (second series), stronger effect = lower value 1.02 | locus YER155C, strain BEM2, stronger effect = lower value 0.98 | locus YER167W, strain BCK2, stronger effect = lower value 1.01 | locus YFR010W, strain ubp6, stronger effect = lower value 1 | locus YGL078C, strain dbp3, stronger effect = lower value 0.995 | locus YGL086W, strain mad1, stronger effect = lower value 1 | locus YGL167C, strain pmr1, stronger effect = lower value 0.991 | locus YGL173C, strain kem1, stronger effect = lower value 0.979 | locus YGL227W, strain vid30, stronger effect = lower value 1 | locus YGL240W, strain doc1, stronger effect = lower value 1 | locus YGL248W, strain PDE1, stronger effect = lower value 0.995 | locus YGL253W, strain hxk2, stronger effect = lower value 1 | locus YGR078C, strain PAC10, stronger effect = lower value 1.01 | locus YGR135W, strain pre9, stronger effect = lower value 1 | locus YGR229C, strain SMI1, stronger effect = lower value 1.02 | locus YGR252W, strain gcn5, stronger effect = lower value 1 | locus YHR013C, strain ard1, stronger effect = lower value 0.984 | locus YHR027C, strain rpn1, stronger effect = lower value 0.988 | locus YHR030C, strain SLT2, stronger effect = lower value 0.993 and 0.983 | locus YHR079C, strain IRE1 (second series), stronger effect = lower value 1 | locus YHR079C, strain IRE1, stronger effect = lower value 1.01 | locus YHR094C, strain hxt1, stronger effect = lower value 0.982 | locus YHR129C, strain ARP1, stronger effect = lower value 0.983 | locus YHR142W, strain chs7, stronger effect = lower value 0.996 | locus YHR200W, strain rpn10, stronger effect = lower value 0.997 | locus YIL066C, strain RNR3, stronger effect = lower value 1 | locus YIL073C, strain SPO22, stronger effect = lower value 1.02 | locus YIL125W, strain kgd1, stronger effect = lower value 0.994 | locus YIR030C, strain dcg1, stronger effect = lower value 0.993 | locus YJL092W, strain hpr5, stronger effect = lower value 1 | locus YJL095W, strain BCK1 (second series), stronger effect = lower value 0.99 | locus YJL095W, strain BCK1, stronger effect = lower value 0.983 and 0.957 | locus YJL115W, strain asf1, stronger effect = lower value 0.989 | locus YJL129C, strain trk1, stronger effect = lower value 0.99 | locus YJL134W, strain LCB3, stronger effect = lower value 0.997 | locus YJL154C, strain vps35, stronger effect = lower value 0.993 | locus YJL164C, strain tpk1, stronger effect = lower value 1 | locus YJL166W, strain qcr8, stronger effect = lower value 0.989 | locus YJL168C, strain set2, stronger effect = lower value 1 | locus YJL187C, strain SWE1 (second series), stronger effect = lower value 0.987 | locus YJL187C, strain SWE1, stronger effect = lower value 0.996 | locus YJR043C, strain POL32, stronger effect = lower value 1.04 | locus YJR066W, strain TOR1, stronger effect = lower value 0.992 | locus YKL009W, strain mrt4, stronger effect = lower value 0.974 | locus YKL068W, stronger effect = lower value 0.99 | locus YKL085W, strain MDH1 (second series), stronger effect = lower value 1.01 | locus YKL085W, strain MDH1, stronger effect = lower value 1.01 | locus YKL160W, strain elf1, stronger effect = lower value 0.982 | locus YKR001C, strain vps1, stronger effect = lower value 1.01 | locus YKR026C, strain gcn3, stronger effect = lower value 0.99 | locus YKR091W, strain srl3, stronger effect = lower value 1 | locus YLL001W, strain dnm1, stronger effect = lower value 0.979 | locus YLL026W, stronger effect = lower value 0.989 | locus YLL041C, strain sdh2, stronger effect = lower value 1 | locus YLR027C, strain aat2, stronger effect = lower value 0.99 | locus YLR039C, strain RIC1, stronger effect = lower value 1.04 | locus YLR058C, strain SHM2, stronger effect = lower value 0.992 | locus YLR102C, strain apc9, stronger effect = lower value 0.992 | locus YLR113W, strain HOG1, stronger effect = lower value 0.977 | locus YLR221C, strain rsa3, stronger effect = lower value 0.981 | locus YLR258W, strain gsy2, stronger effect = lower value 0.999 | locus YLR262C, strain YPT6 (second series), stronger effect = lower value 0.986 | locus YLR262C, strain YPT6, stronger effect = lower value 1.04 | locus YLR268W, strain sec22, stronger effect = lower value 0.979 | locus YLR320W, strain mms22, stronger effect = lower value 0.979 | locus YLR330W, strain CHS5, stronger effect = lower value 1.01 | locus YLR342W, strain FKS1 (second series), stronger effect = lower value 1.01 | locus YLR342W, strain FKS1, stronger effect = lower value 1.01 | locus YLR357W, strain rsc2, stronger effect = lower value 0.979 | locus YLR370C, strain arc18, stronger effect = lower value 1 | locus YLR371W, strain rom2, stronger effect = lower value 0.984 | locus YLR384C, strain iki3, stronger effect = lower value 1.01 | locus YLR418C, strain cdc73, stronger effect = lower value 1.02 | locus YML016C, strain PPZ1, stronger effect = lower value 0.978 | locus YML032C, strain rad52, stronger effect = lower value 1 | locus YML120C, strain ndi1, stronger effect = lower value 0.996 | locus YML124C, strain tub3, stronger effect = lower value 0.991 | locus YMR058W, strain fet3, stronger effect = lower value 1.01 | locus YMR078C, strain ctf18, stronger effect = lower value 0.991 | locus YMR125W, strain sto1, stronger effect = lower value 0.975 | locus YMR129W, stronger effect = lower value 0.995 | locus YMR205C, strain PFK2, stronger effect = lower value 0.978 | locus YMR223W, strain ubp8, stronger effect = lower value 0.995 | locus YMR231W, strain pep5, stronger effect = lower value 0.999 | locus YMR307W, strain GAS1, stronger effect = lower value 1.06 | locus YNL067W, strain RPL9B, stronger effect = lower value 0.993 | locus YNL071W, strain lat1, stronger effect = lower value 0.997 | locus YNL153C, strain GIM3, stronger effect = lower value 0.993 | locus YNL183C, strain NPR1, stronger effect = lower value 0.967 | locus YNL209W, strain ssb2, stronger effect = lower value 1 | locus YNL233W, strain BNI4, stronger effect = lower value 0.998 | locus YNL248C, strain rpa49, stronger effect = lower value 0.993 | locus YNL250W, strain rad50, stronger effect = lower value 0.984 | locus YNL271C, strain bni1, stronger effect = lower value 0.991 | locus YNL298W, strain CLA4, stronger effect = lower value 1 | locus YNL307C, strain MCK1, stronger effect = lower value 0.985 | locus YNL322C, strain KRE1 (second series), stronger effect = lower value 0.979 | locus YNR049C, strain mso1, stronger effect = lower value 0.994 | locus YNR052C, strain pop2, stronger effect = lower value 0.993 | locus YOL006C, strain TOP1, stronger effect = lower value 0.968 | locus YOL012C, strain htz1 2.29 | locus YOL147C, strain pex11, stronger effect = lower value 0.992 | locus YOR001W, strain rrp6, stronger effect = lower value 1.03 | locus YOR061W, strain CKA2, stronger effect = lower value 0.988 | locus YOR069W, strain VPS5, stronger effect = lower value 0.982 | locus YOR070C, strain gyp1, stronger effect = lower value 1.02 | locus YOR080W, strain dia2, stronger effect = lower value 0.986 | locus YOR083W, strain WHI5, stronger effect = lower value 0.973 | locus YOR106W, strain vam3, stronger effect = lower value 1 | locus YOR136W, strain idh2, stronger effect = lower value 0.985 | locus YOR144C, strain elg1, stronger effect = lower value 0.998 | locus YOR184W, strain ser1, stronger effect = lower value 0.991 | locus YOR231W, strain MKK1, stronger effect = lower value 1.01 | locus YOR265W, strain rbl2, stronger effect = lower value 1 | locus YOR270C, strain vph1, stronger effect = lower value 1.03 | locus YOR290C, strain snf2, stronger effect = lower value 0.975 | locus YOR316C, strain cot1, stronger effect = lower value 0.993 | locus YPL051W, strain arl3, stronger effect = lower value 0.993 | locus YPL078C, strain atp4, stronger effect = lower value 0.997 | locus YPL106C, strain sse1, stronger effect = lower value 0.968 | locus YPL240C, strain hsp82, stronger effect = lower value 0.999 | locus YPL256C, strain CLN2, stronger effect = lower value 1.01 | locus YPR119W, strain clb2, stronger effect = lower value 0.999 | locus YPR141C, strain kar3, stronger effect = lower value 0.982 | locus YPR163C, strain tif3, stronger effect = lower value 0.996 | locus YPR167C, strain met16, stronger effect = lower value 0.995 | strain wtn01, stronger effect = lower value 0.967
